The target in the test is Runt-related transcription factor 1 (Homo sapiens) + Core-binding factor subunit beta (Homo sapiens) (UniProt Q01196+Q13951). Description: inhibitors of RUNX1 Runt–CBFb-SMMHC binding, primary screen, biochemical, FRET, Cerulean-Runt, Venus-CBFb-SMMHC, uHTS (AID 1434).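 Further: 0% = DMSO wells and 100% = wells with excess untagged CBFb-SMMHC; inhibitors lower the FRET ratio by blocking Runt binding to CBFb-SMMHC.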 Particulars: Cerulean-Runt/Venus-CBFb-SMMHC FRET ratio 530/480, 1 h, at 20 µM, stronger effect = higher value.
Chain of Runt-related transcription factor 1 (Homo sapiens) + Core-binding factor subunit beta (Homo sapiens) (Q01196 whole entry, looked up): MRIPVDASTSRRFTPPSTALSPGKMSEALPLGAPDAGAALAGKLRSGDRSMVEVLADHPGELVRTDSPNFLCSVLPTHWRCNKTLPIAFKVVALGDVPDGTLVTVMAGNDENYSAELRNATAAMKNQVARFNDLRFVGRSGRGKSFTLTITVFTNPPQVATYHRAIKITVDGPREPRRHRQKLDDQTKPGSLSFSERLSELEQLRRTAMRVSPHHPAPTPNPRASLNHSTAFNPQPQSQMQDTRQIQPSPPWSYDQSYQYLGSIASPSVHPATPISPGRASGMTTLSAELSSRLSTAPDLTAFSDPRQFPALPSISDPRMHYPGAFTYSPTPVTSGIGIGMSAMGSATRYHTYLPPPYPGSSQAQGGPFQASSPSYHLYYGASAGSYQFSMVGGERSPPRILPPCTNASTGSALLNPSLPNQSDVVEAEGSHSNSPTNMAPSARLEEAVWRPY
Chain of Runt-related transcription factor 1 (Homo sapiens) + Core-binding factor subunit beta (Homo sapiens) (Q13951 whole entry, looked up): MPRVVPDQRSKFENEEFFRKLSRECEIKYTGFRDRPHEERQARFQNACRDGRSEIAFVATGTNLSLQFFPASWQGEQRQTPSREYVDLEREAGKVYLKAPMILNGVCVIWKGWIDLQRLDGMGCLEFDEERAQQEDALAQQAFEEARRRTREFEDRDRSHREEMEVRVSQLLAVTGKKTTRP

About 1,600 (0.73%) of roughly 220,000 compounds were called active.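 How the source made its calls: active means mean inhibition across duplicate retests at 20 µM reaching about 50% (limit read from the data); inactive means the rest, inconclusive results apart.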 The entries come from a sample that favours actives as a whole.

As usually defined, the inhibition is the change of the read-out against control, counted positive when it falls. For the compound `COc1cccc2sc(Nc3nc(C)c(C(C)=O)s3)nc12`, the inhibition is 82.4% (active). Where the note is “retest duplicate average”, the inhibition was 96.3%.

Turning to `CN1CCN(S(=O)(=O)c2cccc(C(=O)O)c2)CC1`, the inhibition is -1.8% (inactive).

For the compound `CN1CCN(Cc2c(O)ccc3c2oc(=O)c2ccccc23)CC1`, the inhibition was -13.8% (inactive).

For `CC(C)Cn1c(CCC(=O)O)ccc1-c1cccs1`, the inhibition is 179% (active). The inhibition (retest duplicate average) came to 134%.

Take `CCOC(=O)c1c(NC(=O)NC(C)(C)C)sc2c1CCN(C)C2`: the inhibition was 10.7% (inactive).

On to `COc1ccc2nc(N3CCCC(O)C3)c(C#N)cc2c1` (centres undefined), for which the inhibition is 65% (active). For the same compound, the inhibition (retest duplicate average) was 72.9%.

In the case of `Cc1cc(C)c(C#N)c(N2CCC(C(N)=O)CC2)n1`, the inhibition is 3% (inactive).

On to `COc1cc(C(=O)N[C@@H](C)C(=O)NCc2ccco2)cc(OC)c1OC`, for which the inhibition was -2.9% (inactive).

As to `CNC(=O)C(NC(=O)c1ccccc1)=C(C)C`, the inhibition was -2.9% (inactive).

As to `COc1cc(/C=N/NC(=S)Nc2cccnc2)cc(OC)c1O`, the inhibition was 3% (inactive).

On to `CCOC(=O)CCc1c(C)c(C#N)c2[nH]c3ccccc3n2c1=O`, for which the inhibition is -6.1% (inactive).

With `CC(Sc1nc2ccccc2c(=O)n1Cc1ccco1)C(=O)c1ccccc1` (centres undefined), the inhibition is 2.5% (inactive).

Regarding `CN(C)c1nc(N)nc(Cn2nnc(-c3ccc(C(F)(F)F)cc3)n2)n1`, the inhibition is 1.3% (inactive).

Consider `COc1ccc(C(C(=O)NC2CCCCC2)N(C(=O)CCl)c2ccccc2Cl)cc1` (centres undefined), for which the inhibition is -1.2% (inactive).

For `Cc1cc(C)c2c3c(sc2n1)C(c1ccccc1)C(C#N)=C(N)O3` (centres undefined), the inhibition is 113% (active). Also, the inhibition (retest duplicate average) amounted to 141%.

Turning to `Cc1cc2oc(=O)cc(CN3CCN(S(=O)(=O)c4cccs4)CC3)c2cc1C(C)C`, the inhibition was -6.5% (inactive).

With `Cc1cc(C)c2nc(-c3ccco3)cc(C(=O)O)c2c1`, the inhibition is 21.4% (inactive).

For `COc1ccc(CCNC(=O)c2ccco2)cc1`, the inhibition was -1.4% (inactive).

Consider `CCCN(CC(=O)Nc1ccc(OC)c(OC)c1)CC(=O)Nc1ccc(F)c(F)c1F`, for which the inhibition is -1.9% (inactive).

Regarding `O=C(COC(=O)/C=C/c1cccc(Cl)c1)NCCc1ccccc1`, the inhibition is 0.9% (inactive).

`CC(=O)Cc1nsc(NC(=O)c2ccc(Cl)cc2Cl)n1`: the inhibition was -0.9% (inactive).

Take `OC(COCC1COc2ccccc2O1)CN1CCN(c2ccc(F)cc2)CC1` (centres undefined): the inhibition was 0.5% (inactive).

With `CN1CCNC(=O)C1CC(=O)NCCC1=CCCCC1` (centres undefined), the inhibition was -1.1% (inactive).

Take `CCS(=O)(=O)c1ccc(O)c(NC(=O)COc2ccc(Cl)cc2)c1`: the inhibition was 0.3% (inactive).

Take `O=c1[nH]c2ccccc2n2c(-c3ccccc3)nnc12`: the inhibition is 67.5% (active). Also, the inhibition (retest duplicate average) was determined as 61.3%.

Take `CCOC(=O)c1c(NC(=S)Nc2ccccc2C)sc2c1CCC2`: the inhibition is 4% (inactive).

Turning to `COc1cccc2sc(NNC(=O)c3nc4ccccc4s3)nc12`, the inhibition is 3.6% (inactive).

As to `Cn1nnc(NC(=S)NC(=O)c2ccccc2)n1`, the inhibition is -0.2% (inactive).

As for `CCCCc1ccc(NC(=S)N2CCCC(CO)C2)cc1` (centres undefined), the inhibition is -1.7% (inactive).

On to `Nc1[nH][nH]c(=O)c1N=Nc1ccc2c(c1)OCO2`, for which the inhibition is -0.1% (inactive).

With `CC(C)N1C(=S)SC(C)(C)C1n1oc(=O)n(-c2ccc(Cl)c(Cl)c2)c1=O` (centres undefined), the inhibition was 4.2% (inactive).

In the case of `Cc1ccccc1NC(=O)c1nn(-c2ccc(F)c(F)c2)ccc1=O`, the inhibition is 3.1% (inactive).

Consider `CSc1c(SCc2ccccc2)cnn(Cc2ccccc2)c1=O`, for which the inhibition was 59% (active). Besides, the inhibition (retest duplicate average) is 54.5%.

As to `CCCCN(C(=O)/C=C/c1ccco1)c1c(N)n(CC(C)C)c(=O)[nH]c1=O`, the inhibition is 8.5% (inactive).

For the compound `CC(C)(C)c1ccc(C(=O)NCCn2c(N)c(C#N)c3nc4ccccc4nc32)cc1`, the inhibition was 114% (active). In addition, the inhibition (retest duplicate average) was found to be 128%.

As to `CC(C)(C)c1cc(C(=O)N/N=C/c2ccc([N+](=O)[O-])s2)n[nH]1`, the inhibition was -11.1% (inactive).

As for `C=CCSc1nc(N)cc(=O)[nH]1`, the inhibition is 0.7% (inactive).

With `CCOC(=O)C(=CNNc1ccsc1C(=O)OC)C(=O)OCC`, the inhibition is -1.9% (inactive).

Regarding `Cc1ccccc1NC(=S)Nc1cccc([N+](=O)[O-])c1`, the inhibition is 5.7% (inactive).

Turning to `CCn1c(=N)c(C(=O)NCCCOC)cc2c(=O)n3cccc(C)c3nc21`, the inhibition was 58.1% (active). For the same compound, the inhibition (retest duplicate average) is 72.9%.

For `Cc1c(CCOC(=O)c2cc([N+](=O)[O-])ccc2Cl)sc[n+]1CCCCS(=O)(=O)[O-]`, the inhibition was -0.3% (inactive).

Regarding `CCn1c(=N)c(S(=O)(=O)c2ccc(F)cc2)cc2c(=O)n3ccccc3nc21`, the inhibition was -20.7% (inactive).

On to `Cc1cc(C)n(CC(C)NCc2c(C(=O)N3CCOCC3)nc3c(C)cccn23)n1` (centres undefined), for which the inhibition is -0.8% (inactive).

`COc1ccc(CNC(=O)c2cc3c(=O)n4ccccc4nc3n(CC3CCCO3)c2=N)cc1` (centres undefined): the inhibition was 92.1% (active). For the same compound, the inhibition (retest duplicate average) stood at 159%.

As for `CN(C)CCCn1c(N)c(C#N)c2nc(C#N)c(C#N)nc21`, the inhibition was 78.7% (active). For the same compound, the inhibition (retest duplicate average) is 69.9%.

For `Cc1ccnc(-n2sc3ccccc3c2=O)n1`, the inhibition is 54.6% (active). In addition, the inhibition (retest duplicate average) amounted to 58.2%.

`O=C(NCc1ccco1)c1cccn2c(=O)c3c4c(sc3nc12)CCCC4`: the inhibition is 0.4% (inactive).

In the case of `CCOC(=O)Cc1csc(NC(=O)COc2ccc3c(C)cc(=O)oc3c2)n1`, the inhibition is -11.5% (inactive).

In the case of `CNc1[nH]ncc1[N+](=O)[O-]`, the inhibition is 7.1% (inactive).

With `O=C(Nc1nccs1)c1cc(S(=O)(=O)N2CCOCC2)c(Cl)cc1Cl`, the inhibition was -1% (inactive).

Turning to `O=[N+]([O-])c1cccc(-c2nnc3c4ccccc4c4ccccc4n23)c1`, the inhibition is 2.3% (inactive).

In the case of `Cc1cc(=O)[nH]c(N/N=C/c2ccc3c(c2)OCCO3)n1`, the inhibition was -9.8% (inactive).

Consider `CN(C)C(=O)c1nc2ccc(Cl)cn2c1CN1CCN(c2ncccn2)CC1`, for which the inhibition is 0.6% (inactive).

As for `N#CC1=C(N)Oc2cc(O)ccc2C1C1CCCCC1` (centres undefined), the inhibition was 120% (active). For the same compound, the inhibition (retest duplicate average) worked out at 132%.

With `Cc1cc(C#N)c(SCC(N)=O)nc1-c1ccc(F)cc1`, the inhibition was 14.7% (inactive).

`O=c1cc(CN2CCN(S(=O)(=O)/C=C/c3ccccc3)CC2)c2ccc(O)cc2o1`: the inhibition was 130% (active). Moreover, where the note is “retest duplicate average”, the inhibition turned out to be 146%.

For the origin of these results see PubChem BioAssay AID1434 (Sanford-Burnham Center for Chemical Genomics, 2008).
